Screening results deposited in PubChem BioAssay by several laboratories.
DAGLB inh = DAGLB lipase inhibitors, primary screen, biochemical, fluorescence, HTS. inhibition, % at 5.17 µM. Diacylglycerol lipase-beta (Homo sapiens), Q8NCG7. 0.059% of 340,000 active. HEK293T DAGLB membrane lysate, EnzChek fluorogenic substrate. AID 504411, 2011; in the data active = inhibition above about 34%;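 also: 0% = enzyme with vehicle and 100% = wells lacking enzyme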
Target sequence (Q8NCG7 whole entry, looked up): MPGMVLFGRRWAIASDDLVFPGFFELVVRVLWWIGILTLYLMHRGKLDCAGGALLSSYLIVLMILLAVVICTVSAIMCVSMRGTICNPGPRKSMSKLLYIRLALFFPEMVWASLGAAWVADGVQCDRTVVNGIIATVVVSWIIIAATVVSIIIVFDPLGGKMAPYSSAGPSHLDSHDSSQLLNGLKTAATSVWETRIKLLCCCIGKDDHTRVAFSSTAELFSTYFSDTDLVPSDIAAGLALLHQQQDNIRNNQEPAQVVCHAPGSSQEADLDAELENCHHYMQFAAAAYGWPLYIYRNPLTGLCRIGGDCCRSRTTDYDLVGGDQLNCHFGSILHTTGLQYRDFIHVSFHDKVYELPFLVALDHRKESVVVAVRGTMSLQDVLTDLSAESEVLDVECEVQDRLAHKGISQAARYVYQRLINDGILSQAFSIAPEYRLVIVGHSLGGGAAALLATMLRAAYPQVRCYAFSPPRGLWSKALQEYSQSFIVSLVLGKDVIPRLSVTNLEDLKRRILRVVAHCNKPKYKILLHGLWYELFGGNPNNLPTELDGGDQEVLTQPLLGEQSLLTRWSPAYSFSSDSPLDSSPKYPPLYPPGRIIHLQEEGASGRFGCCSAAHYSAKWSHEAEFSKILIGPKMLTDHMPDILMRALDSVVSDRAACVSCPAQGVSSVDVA
Neddylation inh = inhibitors of cullin neddylation, primary screen, biochemical, TR-FRET, uHTS, NAE and Ubc12. NEDD8-conjugating enzyme Ubc12 (Homo sapiens) + NEDD8-activating enzyme E1 regulatory …. 0.58% of 360,000 active. AID 651699, 2012. inhibition, % at 25 µM; in the data active = inhibition above about 36%
ARNT TACC3 PPI = disruptors of ARNT/TACC3 protein interaction, primary screen, biochemical, AlphaScreen, single concentration; Transforming acidic coiled-coil-containing protein 3 (Homo sapiens), Q9Y6A5; AlphaScreen His-ARNT PAS-B/GST-TACC3 binding, luminescence; TACC3 fragment carries E629A point mutation; inhibition, % at 9.99 µM; 0.66% of 390,000 active; AID 623870, 2012;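 active = mean inhibition of replicates at least 50% and at least half of replicates each reaching 50%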;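 also: 0% = complete ARNT plus TACC3 wells and 100% = ARNT alone without TACC3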
NadD block = inhibitors of S. aureus NadD, primary screen, biochemical, colorimetric, uHTS; inhibition, % at 20 µM; 0.78% of 360,000 active; Nicotinate-nucleotide adenylyltransferase NadD (Staphylococcus aureus N315); purified NadD enzyme, colorimetric absorbance read-out; AID 602399, 2012; in the data active = inhibition above about 26%
sPLA2-III inh = human group III sPLA2 inhibitors, primary screen, biochemical, QFRET, BODIPY PC-A2 liposome substrate | Group 3 secretory phospholipase A2 (Homo sapiens), Q9NZ20 | QFRET BODIPY PC-A2 liposome hydrolysis, fluorescence | inhibition, % at 12.2 µM | 0.56% of 370,000 active;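 active = inhibition above mean plus 3 SD of compounds lying within the high and low control bounds, cut at about 19% in these data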;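 also: 0% = median of test compound wells and 100% = no enzyme DMSO wells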
ARNT Alpha ctr-1 = AlphaScreen signal interference compounds, dose response, artefact control for ARNT-TACC3 interaction inhibitor project, biochemical, luminescence, cherry-pick; shares compounds with ARNT TACC3 PPI; AC50, µM (doses to about 68 µM), for inactives: top-dose activity change, negative = signal decrease; His-ARNT PASB-GST AlphaScreen artifact counter-screen; 50% of 1,200 active;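 active = every separate test run was called active for a drop in luminescence, with AC50 within twice the top valid dose, actives reach about 71 µM in these data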
ARNT Alpha ctr-2 = AlphaScreen signal interference by compounds, dose response, artefact control for ARNT/TACC3 disruptor project, biochemical, dual-tagged ARNT, dry powder; Dual-tagged His-ARNT PASB-GST AlphaScreen artifact counter-screen; 70% of 45 active; AC50, µM; shares compounds with ARNT TACC3 PPI; AID 720564, 2013;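 active = luminescence drop, with half-maximal potency fitted within twice the sample's top valid dose, cut at about 70 µM in these data; inactive = the rest, including signal moving the wrong way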
Active calls of the source: *; · = no result given; + = active, no number; [ ] = dose if it differs, or a comment. A selection: hits, their analogues and other compounds. The true share with any hit is near 2%.

SMILES | DAGLB inh | Neddylation inh | ARNT TACC3 PPI | NadD block | sPLA2-III inh | ARNT Alpha ctr-1 | others
O=C(CSc1nnc(-c2ccccn2)o1)Nc1ccccc1F | 2.1 | -0.1 | 58.7* | -4.0 | -6.0 | -10.2%
Cc1noc(C)c1NC(=O)N[C@H]1C=C[C@@H](CC(=O)N2CCN(C)CC2)O[C@@H]1CO | · | · | -3.3 | · | · | ·
C[C@@H]1CCCCO[C@@H](CN(C)C(=O)NC2CCCCC2)[C@H](C)CN([C@@H](C)CO)C(=O)c2cc(NS(=O)(=O)c3cccs3)ccc2O1 | · | · | -4.1 | · | · | ·
O=C(NCCCn1ccnc1)C(=O)NCC1OCCCN1S(=O)(=O)c1ccc(Cl)cc1 (configuration not stated) | 2.5 | 1.3 | 3.3 | -3.1 | 4.9 | ·
C[C@H](CO)N1C[C@H](C)[C@H](CN(C)Cc2ccncc2)Oc2cc(C#CC3CC3)ccc2S1(=O)=O | · | · | 23.3 | · | · | ·
O=C(C[C@H]1CC[C@@H](NC(=O)C2CCC2)[C@H](CO)O1)NC1CCC1 | · | · | -9.2 | · | · | ·
CCCOc1ccc(/C=N/Nc2cc(N3CCOCC3)ncn2)c(O)c1 | 3.4 | 6.4 | 58.2* | -5.6 | 14.7 | -26.7%
COc1ccc(-c2nnc(SCC(=O)NC3CC3)o2)cc1 | 0.8 | -9.6 | + | 4.4 | 3.0 | 1.2%
C#CCOCCOCCOCCNc1nc(N2CCN(C(=O)[C@H](CCCCN)n3cc(CN)nn3)CC2)nc(N2CCN(C(=O)[C@H](CCCCN)n3cc([C@@H](N)CC(N)=O)nn3)CC2)n1 | 0.7 | -26.3 | 35.9 | 4.0 | 7.5 | ·
COC(=O)C[C@H]1CC[C@@H]2[C@@H](COc3ccc(NC(=O)c4cccc(OC)c4)cc3C(=O)N2C)O1 | · | · | -8.5 | · | · | ·
O=C(N/N=C/C=C/c1ccco1)c1cnccn1 | · | -0.5 | 61.6* | -2.6 | -0.3 | -8.9%
Cn1nc(-c2ccccn2)nc2c(=O)n(C)c(=O)nc1-2 | -24.0 | -115.7 | 66.6* | -2.7 | 4.4 | -1.5%
Cc1ccccc1S(=O)(=O)NCC[C@@H]1CC[C@H](NS(=O)(=O)c2ccccc2C)[C@@H](CO)O1 | · | · | 2.0 | · | · | ·
CC(=O)c1cccc(NC(=O)CSc2ccc(-c3ccccn3)nn2)c1 | 0.8 | -1.1 | 54.9* | -6.5 | 4.3 | 15.2µM*
N#C[C@H]1[C@@H](c2ccccc2)[C@@H](CO)N1C(=O)Cc1ccccn1 | · | · | 5.8 | · | · | ·
Cc1ccc(C(c2cc(Cl)c3cccnc3c2O)N2CCN(C)CC2)cc1 (configuration not stated) | -13.3 | 13.7 | · | 5.1 | · | ·
O=C(C[C@H]1C=C[C@@H](NC(=O)Cc2ccccn2)[C@@H](CO)O1)NCCCN1CCOCC1 | · | · | -0.8 | · | · | ·
Cc1ccc(C(=O)Nc2cccc(C(=O)N/N=C/c3ccc(O)cc3)c2)cc1 | -2.8 | 8.7 | 30.8* | 6.1 | -12.6 | -30.2%
Cc1ccc(C)c(NC(=O)CSc2n[nH]c(-c3ccccn3)n2)c1 | -0.2 | 0.4 | 76.5* | 2.2 | -5.7 | 10.4µM*
Nc1ccc2nn(-c3ccc(F)cc3)nc2c1 | 0.9 | · | 16.8* | 0.1 | 1.0 | -25.4%
C[C@@H]1CCCCO[C@@H](CN(C)Cc2ccncc2)[C@H](C)CN([C@@H](C)CO)C(=O)c2cc(NC(=O)CCC(F)(F)F)ccc2O1 | · | · | -6.2 | · | · | ·
Cc1ccc(S(=O)(=O)/N=C2\C=C(Nc3ccc(O)cc3)C(=O)c3ccccc32)cc1 | 45.6* | -52.5 | 53.6* | 6.4 | · | 5.24µM*
O=C(Cc1cccnc1)N[C@H]1CC[C@@H](CCn2cc(Cc3ccccc3)nn2)O[C@H]1CO | · | · | 2.2 | · | · | ·
C[C@@H]1CCCCO[C@@H](CN(C)C(=O)Nc2ccc3c(c2)OCO3)[C@@H](C)CN([C@@H](C)CO)C(=O)c2cc(N(C)C)ccc2O1 | · | · | 53.9* | · | · | -22.8%[42 µM]
Cc1nc2c(c(=O)c3ccccc3n2C)c(=O)n1C1CCCCCC1 | -0.3 | -290.3 | -8.4 | 28.1 | -3.0 | ·
SMILES | DAGLB inh | Neddylation inh | ARNT TACC3 PPI | NadD block | sPLA2-III inh | ARNT Alpha ctr-1 | others
O=C(CSc1ccc2nnc(-c3ccccn3)n2n1)NCC1CCCO1 (configuration not stated) | 2.2 | · | 56.2* | 0.9 | 2.8 | -15.9%
CCOC(=O)C(NCc1ccccn1)(NC(=O)c1cccnc1)C(F)(F)F (configuration not stated) | -2.4 | 9.7 | 65.7* | -0.8 | 4.9 | -16.3%
Cn1c(-c2ccc(Cl)cc2)cnc1N | 4.1 | 18.6 | 57.6* | -3.6 | 12.0 | 57.8µM*
COc1ccc(NC(=O)N(C)C[C@H]2Oc3ccc(NS(=O)(=O)c4ccc(Cl)cc4)cc3CC(=O)N([C@@H](C)CO)C[C@@H]2C)cc1 | · | · | 1.4 | · | · | ·
COc1ccccc1N1CCN(Cc2ccc(O)c3ncccc23)CC1 | 7.5 | 4.4 | 70.0* | -7.7 | 13.5 | 2.75µM*
O=C(CSc1ccc2nnc(-c3ccccn3)n2n1)Nc1ccccc1F | -0.9 | 9.9 | 52.9* | -1.2 | -0.9 | -33.7%
COc1ccc(/C=C(/C#N)C(=O)NC2CCCCC2)cc1Br | 5.2 | 9.8 | -3.2 | -4.2 | -5.2 | ·
CCOc1cc(-c2cc(-c3ccc(C)o3)nc(N)c2C#N)ccc1O | -2.9 | 30.4 | 3.3 | 2.9 | -42.6 | ·
O=C(Nc1ccccc1)Nc1nnc(-c2ccccc2)s1 | -2.1 | -2.2 | -6.5 | -0.4 | 17.5 | ·
CC(C)c1ccc(Nc2c([N+](=O)[O-])c(=O)n(C)c3ccccc23)cc1 | 3.2 | -14.0 | -2.4 | -4.3 | 1.7 | ·
O=c1[nH]c2ccccc2c(O)c1SCCO | -1.5 | 18.2 | · | 2.5 | -2.8 | ·
O=C(CN1CCCCCC1)Nc1ccccc1[N+](=O)[O-] | -7.1 | -16.4 | 50.8* | -3.9 | -5.8 | -10.6%
Clc1nssc1=Nc1nncs1 | 2.0 | -50.8 | 35.8* | 12.5 | 4.7 | -14.8%
O=C(Nc1ccc(Cl)c(Cl)c1)N1CCCCCC1 | -3.2 | -11.6 | -5.6 | -1.1 | 7.6 | ·
CCOc1ccccc1NC(=O)c1ccc2c(=O)n3c(nc2c1)CCCCC3 | -2.5 | 7.9 | 8.5 | 8.1 | 1.6 | ·
Cc1ccc(NC(=O)CSc2ccc(-c3ccccn3)nn2)cc1F | -2.3 | -91.3 | 50.3* | 2.8 | 5.4 | -20.2%
O=C(NC1Cc2ccccc2C1)c1cc(-c2ccccc2)on1 | · | · | · | · | · | 1.3%[38 µM]
CC(C)NC(=S)N/N=C/c1ccccc1[N+](=O)[O-] | -0.6 | -11.1 | -15.7 | -0.2 | -2.5 | ·
